This passage reports binding signal results from paper PMC5700166.

The target of one assay is T1, GST-Ap-NF-kB RHD (Exaiptasia pallida (Aiptasia), UniProt A0A913YAJ5 2-422).
T1 sequence: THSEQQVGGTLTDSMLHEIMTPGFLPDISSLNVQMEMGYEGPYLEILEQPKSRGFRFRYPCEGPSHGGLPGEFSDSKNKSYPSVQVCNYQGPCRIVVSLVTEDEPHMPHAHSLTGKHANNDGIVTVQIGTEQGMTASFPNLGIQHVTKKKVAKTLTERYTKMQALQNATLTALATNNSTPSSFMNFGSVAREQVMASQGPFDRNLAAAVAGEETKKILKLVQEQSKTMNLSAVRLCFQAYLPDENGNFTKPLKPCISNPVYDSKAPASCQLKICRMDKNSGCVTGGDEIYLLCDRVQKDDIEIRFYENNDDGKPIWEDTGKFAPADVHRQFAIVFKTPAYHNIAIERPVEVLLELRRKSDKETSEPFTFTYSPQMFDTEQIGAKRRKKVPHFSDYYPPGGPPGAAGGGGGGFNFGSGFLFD
As to the kind of experiment: protein-binding microarray (PBM); PBM: ~300 nM protein, 6 mM HEPES pH 7.8, 80 mM KCl, 0.5 mM EDTA, 0.5 mM EGTA, 6% glycerol, 35 ng/ul poly-dIdC, 1% milk, 1 h, room temperature; Ap Aiptasia and Nv Nematostella (sea anemones) / Co Capsaspora / Aq Amphimedon (sponge) / Dm Drosophila / Hu human; RHD is the Rel homology domain; high values mean tight binding. The note with it: dsDNA, one strand shown.
Sequence “CCGATTAACATCACGGAATGCCCTGATGTTAATCGGGTCTTGATTCGCTTGACGCTGCTG” registered a binding signal of 1.03 z-score. On the same count and under the same terms, next, “CCGATTAACATCAGGAATTCCTATGATGTTAATCGGGTCTTGATTCGCTTGACGCTGCTG”: 1.1 z-score. “CCGATTAACATCACCCCCTCCCCTGATGTTAATCGGGTCTTGATTCGCTTGACGCTGCTG” showed a binding signal of 3.75 z-score.

In the case of “CCGATTAACATCAAGGGCATCCCTGATGTTAATCGGGTCTTGATTCGCTTGACGCTGCTG”, the binding signal turned out to be 1.42 z-score.

Sequence “CCGATTAACATCACGGAGATCCCTGATGTTAATCGGGTCTTGATTCGCTTGACGCTGCTG” gave a binding signal of 1.39 z-score.

“CCGATTAACATCAGTACTTCCCATGATGTTAATCGGGTCTTGATTCGCTTGACGCTGCTG” returned a binding signal of 1.53 z-score. Still for that read-out and setting: to “CCGATTAACATCAGGAATGCCCATGATGTTAATCGGGTCTTGATTCGCTTGACGCTGCTG” belongs 1.27 z-score; to “CCGATTAACATCACGGGATTGCCTGATGTTAATCGGGTCTTGATTCGCTTGACGCTGCTG”, 1.39 z-score.

In turn, “CCGATTAACATCAAGGTGTTCCCTGATGTTAATCGGGTCTTGATTCGCTTGACGCTGCTG” returned a binding signal of 1.65 z-score. Turning to “CCGATTAACATCAGGAAAGCCCATGATGTTAATCGGGTCTTGATTCGCTTGACGCTGCTG”, the binding signal was found to be 1.24 z-score. On the same count and under the same terms, next, “CCGATTAACATCAGGAAACACCATGATGTTAATCGGGTCTTGATTCGCTTGACGCTGCTG”: 1 z-score; “CCGATTAACATCAGCGGAATTCCTGATGTTAATCGGGTCTTGATTCGCTTGACGCTGCTG”: 1.33 z-score; “CCGATTAACATCAGGGGTACACATGATGTTAATCGGGTCTTGATTCGCTTGACGCTGCTG”: 1.77 z-score. As for “CCGATTAACATCACCTCCCCCCCTGATGTTAATCGGGTCTTGATTCGCTTGACGCTGCTG”, the binding signal was found to be 4.48 z-score. For “CCGATTAACATCACGGGATGCCCTGATGTTAATCGGGTCTTGATTCGCTTGACGCTGCTG”, the binding signal was found to be 1.03 z-score. Still for that read-out and setting: to “CCGATTAACATCAAGGAAATACCTGATGTTAATCGGGTCTTGATTCGCTTGACGCTGCTG” belongs 1.2 z-score; to “CCGATTAACATCAGGGCATTCCATGATGTTAATCGGGTCTTGATTCGCTTGACGCTGCTG”, 1.14 z-score.

The sequence “CCGATTAACATCAAGGAAAGCCCTGATGTTAATCGGGTCTTGATTCGCTTGACGCTGCTG” returned a binding signal of 1.19 z-score. Still for that read-out and setting: to “CCGATTAACATCACCGGAATTCCTGATGTTAATCGGGTCTTGATTCGCTTGACGCTGCTG” belongs 1.13 z-score; to “CCGATTAACATCACCGGAATTTCTGATGTTAATCGGGTCTTGATTCGCTTGACGCTGCTG”, 1.27 z-score. Take “CCGATTAACATCACGGCAACCCCTGATGTTAATCGGGTCTTGATTCGCTTGACGCTGCTG”: the binding signal turned out to be 1.78 z-score. For “CCGATTAACATCAGGAGATCCCATGATGTTAATCGGGTCTTGATTCGCTTGACGCTGCTG”, the binding signal turned out to be 1.24 z-score. On to “CCGATTAACATCAAGGAATGCCCTGATGTTAATCGGGTCTTGATTCGCTTGACGCTGCTG”, for which the binding signal amounted to 1.68 z-score.

Sequence “CCGATTAACATCAGGGATTAACATGATGTTAATCGGGTCTTGATTCGCTTGACGCTGCTG” came in with a binding signal of 1.77 z-score. “CCGATTAACATCAGGAGGTTCCCTGATGTTAATCGGGTCTTGATTCGCTTGACGCTGCTG”: the binding signal stood at 2.28 z-score. “CCGATTAACATCACGGGATGTCCTGATGTTAATCGGGTCTTGATTCGCTTGACGCTGCTG”: the binding signal is 1.47 z-score. Take “CCGATTAACATCACGGGGGGGGCTGATGTTAATCGGGTCTTGATTCGCTTGACGCTGCTG”: the binding signal stood at 4.19 z-score. The same measure, in the same setting: to “CCGATTAACATCAGGGCATCCCATGATGTTAATCGGGTCTTGATTCGCTTGACGCTGCTG” belongs 1.37 z-score; to “CCGATTAACATCAGGAATCCCAATGATGTTAATCGGGTCTTGATTCGCTTGACGCTGCTG”, 1.71 z-score; to “CCGATTAACATCACGGGATCTCCTGATGTTAATCGGGTCTTGATTCGCTTGACGCTGCTG”, 2.16 z-score. Consider “CCGATTAACATCAGGGGTGCCCATGATGTTAATCGGGTCTTGATTCGCTTGACGCTGCTG”, for which the binding signal worked out at 1.69 z-score. Sequence “CCGATTAACATCACGGGCTTTCCTGATGTTAATCGGGTCTTGATTCGCTTGACGCTGCTG” displayed a binding signal of 1.64 z-score. Take “CCGATTAACATCAGGCAATCCCATGATGTTAATCGGGTCTTGATTCGCTTGACGCTGCTG”: the binding signal is 1 z-score. Sequence “CCGATTAACATCAAGGGGGGGATTGATGTTAATCGGGTCTTGATTCGCTTGACGCTGCTG” returned a binding signal of 7.19 z-score.

In a further assay the target is T2, GST-Nv-NF-kB (Cys allele) (Nematostella vectensis, UniProt E5G601 2-411).
T2 sequence: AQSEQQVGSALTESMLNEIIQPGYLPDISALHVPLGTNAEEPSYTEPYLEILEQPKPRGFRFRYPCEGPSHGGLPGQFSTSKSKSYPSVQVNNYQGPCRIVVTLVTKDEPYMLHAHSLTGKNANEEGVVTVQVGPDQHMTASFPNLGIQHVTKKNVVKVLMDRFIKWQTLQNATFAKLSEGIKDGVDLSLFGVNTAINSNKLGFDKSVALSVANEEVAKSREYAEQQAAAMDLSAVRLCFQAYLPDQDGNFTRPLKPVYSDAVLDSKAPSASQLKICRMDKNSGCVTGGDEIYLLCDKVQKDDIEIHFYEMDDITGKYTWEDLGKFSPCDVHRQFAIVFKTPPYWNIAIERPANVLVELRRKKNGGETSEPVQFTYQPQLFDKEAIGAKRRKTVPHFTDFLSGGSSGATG
The assay is described as above. Conditions: dsDNA, one strand shown.
The sequence “CCGATTAACATCAGTAGTGGGGCTGATGTTAATCGGGTCTTGATTCGCTTGACGCTGCTG” returned a binding signal of 1.01 z-score. “CCGATTAACATCAGGGTCTTATATGATGTTAATCGGGTCTTGATTCGCTTGACGCTGCTG” registered a binding signal of 1.26 z-score. Same read-out and setting: next, “CCGATTAACATCAAGAAATTTCCTGATGTTAATCGGGTCTTGATTCGCTTGACGCTGCTG”: 1.11 z-score. In the case of “CCGATTAACATCAGGAATATTCCTGATGTTAATCGGGTCTTGATTCGCTTGACGCTGCTG”, the binding signal turned out to be 1.22 z-score. Sequence “CCGATTAACATCACGTAAGGGATTGATGTTAATCGGGTCTTGATTCGCTTGACGCTGCTG” had a binding signal of 1.34 z-score.

For the next assay, the target named is T3, GST-Co-NF-kB (Capsaspora owczarzaki, UniProt F1ARL5 200-546).
T3 sequence: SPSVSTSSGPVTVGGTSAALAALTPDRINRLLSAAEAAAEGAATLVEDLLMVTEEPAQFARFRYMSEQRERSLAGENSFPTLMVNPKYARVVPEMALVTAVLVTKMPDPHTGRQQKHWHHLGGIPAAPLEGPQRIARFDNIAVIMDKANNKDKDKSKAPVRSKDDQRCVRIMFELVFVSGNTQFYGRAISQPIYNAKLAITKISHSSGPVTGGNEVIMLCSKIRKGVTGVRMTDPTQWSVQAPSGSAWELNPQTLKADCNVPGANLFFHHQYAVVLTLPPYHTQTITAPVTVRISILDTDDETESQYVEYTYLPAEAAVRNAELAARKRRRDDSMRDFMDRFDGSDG
Described as above. Conditions: dsDNA, one strand shown.
Turning to “CCGATTAACATCACCCCCTCCCCTGATGTTAATCGGGTCTTGATTCGCTTGACGCTGCTG”, the binding signal was found to be 4.75 z-score.

Consider “CCGATTAACATCAGTACTTCCCATGATGTTAATCGGGTCTTGATTCGCTTGACGCTGCTG”, for which the binding signal was 1.42 z-score. The sequence “CCGATTAACATCAAGGTGTTCCCTGATGTTAATCGGGTCTTGATTCGCTTGACGCTGCTG” had a binding signal of 2.38 z-score. As to “CCGATTAACATCAGGGGTACACATGATGTTAATCGGGTCTTGATTCGCTTGACGCTGCTG”, the binding signal stood at 4.09 z-score. “CCGATTAACATCACCTCCCCCCCTGATGTTAATCGGGTCTTGATTCGCTTGACGCTGCTG” yielded a binding signal of 3.77 z-score. As to “CCGATTAACATCACCGGAATTCCTGATGTTAATCGGGTCTTGATTCGCTTGACGCTGCTG”, the binding signal came out at 1.36 z-score. Same read-out and setting: next, “CCGATTAACATCACGGGGGGGGCTGATGTTAATCGGGTCTTGATTCGCTTGACGCTGCTG”: 5.11 z-score; “CCGATTAACATCAAGGGGGGGATTGATGTTAATCGGGTCTTGATTCGCTTGACGCTGCTG”: 4.35 z-score.
